The values below come from the supplement of paper PMC7858590.

The structures appear in SMILES notation.

In one test the test system is human monocyte-derived macrophages (polarized). The test can be described thus: cell shape (eccentricity) Z-score vs DMSO control; higher = more elongated, M2-like morphology. The following applies: 5 µM; 24 h; macrophage state: M1-polarized (IFNg + TNFa), cytokines present during treatment. The protocol:
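Primary-screen hits were rescreened on polarized hMDMs with the differentiating cytokines (IL-4 + IL-13 or IFNg + TNFa) kept in the medium during treatment with compound at 5 uM for 24 h. The eccentricity Z-score vs DMSO wells is averaged over experiments.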
Turning to `C[C@@H]1O[C@@H](Oc2cc(O)c3c(=O)c(O[C@@H]4O[C@@H](C)[C@H](O[C@@H]5O[C@@H](C)[C@H](O)[C@@H](O)[C@H]5O)[C@@H](O)[C@H]4O)c(-c4ccc(O)cc4)oc3c2)[C@H](O)[C@H](O)[C@H]1O`, the “cell shape (Z-score)” value came out at 5.9.

On to `O=c1cc(-c2ccc(O)cc2)oc2cc(O)ccc12`, for which the “cell shape (Z-score)” value is 2.2.

With `CC(C)(C)c1nc(-c2cccc(NS(=O)(=O)c3c(F)cccc3F)c2F)c(-c2ccnc(N)n2)s1`, the “cell shape (Z-score)” value is -2.77.

For the compound `Cc1onc(-c2ccccc2Cl)c1C(=O)N[C@@H]1C(=O)N2[C@@H]1SC(C)(C)[C@@H]2C(=O)O`, the “cell shape (Z-score)” value was -5.49.

As to `CC(C)(C)OC(=O)Nc1ccc(-c2cc(C(=O)NCCCCCCC(=O)NO)no2)cc1`, the “cell shape (Z-score)” value was -0.14.

As for `COc1cc(C2OC(c3cc(OC)c(OC)c(OC)c3)C(C)C2C)cc(OC)c1OC` (stereo not given), the “cell shape (Z-score)” value worked out at 4.93.

For the compound `CC[C@@H]1C(=O)N(C)c2cnc(Nc3ccc(C(=O)NC4CCN(C)CC4)cc3OC)nc2N1C1CCCC1`, the “cell shape (Z-score)” value was -1.93.

As for `CC1CC(=O)c2c(ccc3c2C(=O)c2cccc(O)c2C3O)C1` (stereo not given), the “cell shape (Z-score)” value was -2.52.

In the case of `O=C1Cc2c([nH]c3ccc([N+](=O)[O-])cc23)-c2ccccc2N1`, the “cell shape (Z-score)” value came out at 4.68.

On to `CC1(C)CCC(CN2CCN(c3ccc(C(=O)NS(=O)(=O)c4ccc(NCC5CCOCC5)c([N+](=O)[O-])c4)c(Oc4cnc5[nH]ccc5c4)c3)CC2)=C(c2ccc(Cl)cc2)C1`, for which the “cell shape (Z-score)” value is 4.11.

For the compound `O=C(/C=C/c1ccccc1)c1ccc(O)cc1`, the “cell shape (Z-score)” value stood at 8.35.

As to `COc1ccc(-c2cc(=O)c3c(O)cc(OC)c(OC)c3o2)c(OC)c1`, the “cell shape (Z-score)” value was -4.83.

Take `Nc1ncnc2n[nH]c(Nc3ccc(F)cc3)c12`: the “cell shape (Z-score)” value came out at 3.71.

Take `Nc1nc(Nc2ccccc2)nc2c1ncn2C1OC(CO)C(O)C1O` (stereo not given): the “cell shape (Z-score)” value is 2.02.

In the case of `CCC1(C)CC(=O)NC1=O` (stereo not given), the “cell shape (Z-score)” value is -7.19.

Consider `Cc1c(NC(=O)c2cccnc2)c(=O)n(-c2ccccc2)n1C`, for which the “cell shape (Z-score)” value came out at 1.43.

For `C#C[C@]1(O)CC[C@H]2[C@@H]3CCC4=Cc5oncc5C[C@]4(C)[C@H]3CC[C@@]21C`, the “cell shape (Z-score)” value was -4.38.

As to `Cn1c([N+](=O)[O-])cnc1COC(N)=O`, the “cell shape (Z-score)” value is -4.21.

Turning to `COc1cc2ncnc(Nc3ccc(F)c(Cl)c3)c2cc1OCCCN1CCOCC1`, the “cell shape (Z-score)” value is -0.66.

For `O=C(Cc1ccc(-c2ccc(OCCN3CCOCC3)cc2)cn1)NCc1ccccc1`, the “cell shape (Z-score)” value is 9.67.

As for `Cc1ccc(S(=O)(=O)OCC(=O)Nc2ccc(C(=O)O)c(O)c2)cc1`, the “cell shape (Z-score)” value was -2.63.

As to `O=C(Nc1ccncc1)c1cc([N+](=O)[O-])ccc1Cl`, the “cell shape (Z-score)” value worked out at 5.38.

For the compound `CC1(C)CCC(C)(C)c2cc(C(=O)Nc3ccc(C(=O)O)cc3)ccc21`, the “cell shape (Z-score)” value was -9.74.

With `Nc1nc(Nc2ccc3c(c2)CCC(N2CCCC2)CC3)nn1-c1cc2c(nn1)-c1ccccc1CCC2` (stereo not given), the “cell shape (Z-score)” value was -4.94.

In the case of `COc1ccc2oc(-c3ccccc3OC)cc(=O)c2c1`, the “cell shape (Z-score)” value worked out at 0.285.

Turning to `COc1nccnc1NS(=O)(=O)c1ccc(NC(=O)/C=C/c2ccc([N+](=O)[O-])s2)cc1`, the “cell shape (Z-score)” value is -4.64.

The test is the same for the next values; noted with them: 5 µM; 24 h; macrophage state: M2-polarized (IL-4 + IL-13), cytokines present during treatment.
Regarding `N#CN=C(NCCCCCCOc1ccc(Cl)cc1)Nc1ccncc1`, the “cell shape (Z-score)” value was -5.22.

Regarding `Oc1ccc(-c2nc(-c3ccc(F)cc3)c(-c3ccncc3)[nH]2)cc1`, the “cell shape (Z-score)” value was -2.38.

On to `C[C@H]1CN([C@@H](C)CO)C(=O)Cc2cc(NC(=O)CCC(F)(F)F)ccc2O[C@H]1CN(C)S(=O)(=O)c1ccc(Cl)cc1`, for which the “cell shape (Z-score)” value was -11.

Take `CC[C@@]1(O)C(=O)OCc2c1cc1n(c2=O)Cc2cc3c([N+](=O)[O-])cccc3nc2-1`: the “cell shape (Z-score)” value is -14.4.

On to `C[C@@H]1O[C@@H](O[C@@H]2[C@@H](O)[C@H](OC(=O)[C@]34CCC(C)(C)CC3C3=CCC5[C@@]6(C)CC[C@H](OC7OC(CO)C(OC8OCC(O)C(O)C8O)C(O)C7O)C(C)(C)C6CC[C@@]5(C)[C@]3(C)CC4O)O[C@H]2CO)[C@H](O)[C@H](O)[C@H]1O[C@H]1OC[C@](O)(CO)[C@H]1O` (stereo not given in full), for which the “cell shape (Z-score)” value is -4.86.

As for `COC(=O)Nc1nc2ccc(C(=O)C3CC3)cc2[nH]1`, the “cell shape (Z-score)” value is -16.3.

As for `CCCS(=O)(=O)Nc1ccc(F)c(C(=O)c2c[nH]c3ncc(-c4ccc(Cl)cc4)cc23)c1F` [Vemurafenib], the “cell shape (Z-score)” value is -1.16.

For the compound `COc1cc2c(cc1-c1coc3c4c(ccc3c1=O)OC(C)(C)C=C4)OCO2`, the “cell shape (Z-score)” value is -5.25.

Take `CCN(CCCCOC(=O)c1ccc(OC)c(OC)c1)C(C)Cc1ccc(OC)cc1` (stereo not given): the “cell shape (Z-score)” value was -4.84.

Consider `CCCCc1ccc2[nH]c(NC(=O)OC)nc2c1`, for which the “cell shape (Z-score)” value came out at 0.889.

As for `COc1cc(O)c2c(=O)c(OC)c(-c3ccc(OC)c(OC)c3)oc2c1`, the “cell shape (Z-score)” value was -8.25.

Regarding `CC(Nc1nc(N2CCCC2)nc2ccccc12)c1ccccc1` (stereo not given), the “cell shape (Z-score)” value is -11.8.

Take `C=C1C(=O)O[C@@H]2C3=C(C)CC[C@]34O[C@@H](C[C@@H]4C)[C@H]12`: the “cell shape (Z-score)” value amounted to 13.

`COc1ccc(/C=C/C(=O)c2ccc(O)cc2O)cc1`: the “cell shape (Z-score)” value was -3.18.
